aDG glyco act: activators of alpha-DG glycosylation, primary screen, uHTS, Pro5-aDG cells, AlphaScreen; alpha-DG glycosylation AlphaScreen (IIH6); 0% Pro5, 100% B10-LARGE cell signal; activation, % at 10 µM; 360,000 tested, 0.22% active;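 active means activation of at least 8% versus controls, or a plate z-score of at least 8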;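 further: Pro5 are CHO cells carrying HIG-tagged alpha-DG that lacks glycosylation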
rCAG RNA binder: binders of r(CAG) RNA repeats, primary screen, biochemical, fluorescence. r(CAG) RNA repeat, TO-PRO-1 dye displacement fluorescence. inhibition, % at 3 µM. 370,000 tested, 1.3% active. AID 651821, 2012;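 active means inhibition above the plate cutoff, the mean of all test compounds on that plate plus 3 SD, cut at about 35% in these data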;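 further: higher means more dye released from RNA so lower well fluorescence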
PHOSPHO1 inh: PubChem AID 1565 | Phosphoethanolamine/phosphocholine phosphatase (Homo sapiens), Q8TCT1 | recombinant PHOSPHO1, absorbance phosphatase assay | inhibition, % at 13.3 µM | 290,000 tested, 1.1% active; in the data active means inhibition above about 60%
Target sequence (Q8TCT1 whole entry, looked up): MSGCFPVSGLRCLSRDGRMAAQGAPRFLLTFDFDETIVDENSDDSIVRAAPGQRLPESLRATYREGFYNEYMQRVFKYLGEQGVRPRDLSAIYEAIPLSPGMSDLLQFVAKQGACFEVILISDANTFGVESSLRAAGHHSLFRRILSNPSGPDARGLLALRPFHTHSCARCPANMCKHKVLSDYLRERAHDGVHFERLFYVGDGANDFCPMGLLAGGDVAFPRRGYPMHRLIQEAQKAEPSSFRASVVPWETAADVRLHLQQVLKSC
ALR inh: inhibitors of human ALR sulfhydryl oxidase, primary screen, biochemical, H2O2 detection, HRP-luminol luminescence, single point; purified ALR, DTT oxidation; inhibition, % (test concentration not listed); 290,000 tested, 3.8% active;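 active means mean replicate inhibition above about 79%, with every replicate also reaching it, limit read from the data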
A3G deaminase: APOBEC3G DNA deaminase inhibitors, primary screen, biochemical, fluorescence, single-stranded DNA substrate, uHTS | recombinant A3G, ssDNA deamination FAM/TAMRA fluorescence | inhibition, % at 20 µM | 330,000 tested, 0.28% active;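 active means inhibition of at least 40% at 20 µM, with no more than 30% in the related APOBEC3A deaminase screen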
A3A deaminase: APOBEC3A ssDNA deaminase inhibitors, primary screen, selectivity assay for APOBEC3G inhibitor project, biochemical, FAM/TAMRA oligo cleavage fluorescence. AID 493011, 2011. inhibition, % at 20 µM. 330,000 tested, 0.41% active. recombinant A3A, FAM/TAMRA ssDNA deamination fluorescence. DNA dC->dU-editing enzyme APOBEC-3A (Homo sapiens), P31941;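 active means at least 40% inhibition at 20 µM here, with at most 30% in a related deaminase screen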
Target sequence (P31941 whole entry, looked up): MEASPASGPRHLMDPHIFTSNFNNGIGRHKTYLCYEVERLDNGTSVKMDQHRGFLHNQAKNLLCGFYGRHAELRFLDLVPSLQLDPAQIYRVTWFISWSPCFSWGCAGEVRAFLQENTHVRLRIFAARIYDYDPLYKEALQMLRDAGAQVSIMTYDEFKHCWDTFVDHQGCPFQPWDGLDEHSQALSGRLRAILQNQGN
Of the large screens only hits and unclear results are named; the others gave an inactive call. An excerpt weighted towards active compounds, which were near 5.4% of everything screened.

O=C(NCC(=O)N1CCN(c2ccccc2O)CC1)c1ccc(Br)o1	ALR inh 99 (no result: PHOSPHO1 inh)
COc1ccc(NC(=O)C2Cc3c(-c4ccc5c(c4)OCO5)ccnc3O2)cc1OC (configuration not stated)	none (no result: PHOSPHO1 inh, ALR inh, A3G deaminase, A3A deaminase)
CN(C)c1ccc(C(=O)N2CCCC2)cc1	ALR inh 98
COC(=O)[C@]12C[C@H](CC(=O)NCCc3ccccc3OC)C(=O)N(Cc3cccc4ccccc34)C1=C[C@H](C1CCCC1)O[C@@H]2C	none (no result: aDG glyco act, PHOSPHO1 inh, ALR inh, A3G deaminase, A3A deaminase)
O=C(NC(=S)Nc1ccccc1N1CCOCC1)c1ccco1	ALR inh 96
COc1ccc(CNc2ncc(-c3ccc(F)cc3)n2C)c2ccccc12	none
CCOC(=O)CSc1nnc(NCC(=O)OC)c(=O)[nH]1	ALR inh 100
COc1cccc(-n2cnnn2)c1	none (no result: ALR inh)
O=[N+]([O-])c1cccc(C(=S)N2CCN(c3ccccc3)CC2)c1	PHOSPHO1 inh 79
COc1cc(NC(=O)CN2c3ccccc3CC2C)cc(OC)c1OC (configuration not stated)	ALR inh 97.3
O=C(Nc1ccc(N2CCCCCC2)cc1)c1ccc[nH]1	ALR inh 99 (no result: PHOSPHO1 inh)
Cc1cc(C(F)(F)F)nn1Cc1n[nH]c(=S)n1-c1ccc(F)cc1	none
Cc1nn(-c2ccccc2)c(Cl)c1/C=N/NC(=O)c1ccc(NS(=O)(=O)c2cccs2)cc1	none (no result: aDG glyco act, rCAG RNA binder)
CCCN1C(=O)c2ccccc2NC1c1ccc(O)c(OCC)c1 (configuration not stated)	ALR inh 86.0
Cc1ccc(CN2CCCCC(NC(=O)c3ccc(N(C)C)cc3)C2=O)cc1 (configuration not stated)	none (no result: aDG glyco act, PHOSPHO1 inh, ALR inh, A3G deaminase, A3A deaminase)
CCN(C(=S)NC(=O)CCc1ccccc1)c1ccccc1	ALR inh 77
CS(=O)(=O)N[C@@H]1C[C@@H]2O[C@H](CO)CC[C@@H]2O[C@@H]1CCc1ccc(-c2ccccc2F)cc1	none (no result: aDG glyco act, PHOSPHO1 inh, ALR inh, A3G deaminase, A3A deaminase)
COC(=O)[C@]12C[C@H](CC(=O)N3CCCC3)C(=O)N(Cc3cccc4ccccc34)C1=C[C@H](C1CCCC1)O[C@@H]2C	none (no result: aDG glyco act, PHOSPHO1 inh, ALR inh, A3G deaminase, A3A deaminase)
O=C1NCCC/C1=N\Nc1ccc(Br)cc1	ALR inh 99.0
CCN(CC)S(=O)(=O)c1cc(NS(=O)(=O)c2cccs2)ccc1C	none (no result: PHOSPHO1 inh)
O=S1(=O)N[C@@H](Cc2ccccc2)COc2cc(N3CCCCC3)ccc21	none (no result: aDG glyco act, PHOSPHO1 inh, ALR inh, A3G deaminase, A3A deaminase)
CC1=C(C(=O)OC2CCCCCCC2)C(c2ccc(O)cc2)NC(=O)N1 (configuration not stated)	none
CCOC(=O)c1ccc(NC(=O)CN2CCN(c3ccccc3)CC2)cc1	none
CCCCC(=O)N1CCN(C(=O)c2ccc3c(c2)nc(C)n3C2CCCC2)CC1	none (no result: aDG glyco act, PHOSPHO1 inh, ALR inh, A3G deaminase, A3A deaminase)
COc1cccc(-c2nc(CS(=O)CC(=O)NC3CCCCC3)c(C)o2)c1 (configuration not stated)	ALR inh 99.5
CCN(c1ccc(NC(=O)COC(=O)CCC(=O)c2ccc(F)cc2)cc1)C(C)C	ALR inh 93
COc1cc(/C=C/c2sc3ccccc3[n+]2CCCS(=O)(=O)[O-])ccc1O	ALR inh 99
Cc1ccc2occ(C3NC(C(=O)O)CS3)c(=O)c2c1 (configuration not stated)	ALR inh 98
CN1CCN(C2=C(NS(=O)(=O)c3ccccc3)C(=O)c3ccccc3C2=O)CC1	none (no result: rCAG RNA binder)
CCOc1ccccc1CN(Cc1ccco1)S(=O)(=O)c1ccc(-n2cnnn2)c(OC)c1	none (no result: ALR inh, A3G deaminase, A3A deaminase)
O=[N+]([O-])c1cccc(C(=S)N2CCN(c3ccccc3F)CC2)c1	none
Cn1c(CC(=O)Nc2ccccc2)n[nH]c1=S	PHOSPHO1 inh 60.2
CCCCCN1CCCCC(NC(=O)C(C)(C)C)C1=O (configuration not stated)	none (no result: aDG glyco act, PHOSPHO1 inh, ALR inh, A3G deaminase, A3A deaminase)
COc1cc(C(C)=O)ccc1OCC(O)CN1CCN(c2ccc(C)c(C)c2)CC1 (configuration not stated)	ALR inh 98
C[N+]1(CCOS(=O)C23CC4CC(CC(C4)C2)C3)CCOCC1 (configuration not stated)	PHOSPHO1 inh 81
CCN(CC)C(=O)C1=C(C)N(Cc2ccc(F)cc2)C(=O)C(CC(=O)NC(c2ccccc2)c2ccccc2)C1 (configuration not stated)	none (no result: PHOSPHO1 inh, ALR inh, A3G deaminase, A3A deaminase)
Cc1ccc(-c2cnn3c(N4CCOCC4)cc(C)nc23)cc1	ALR inh 93
O=C(CSc1nnc(-c2ccccc2)n1Cc1ccco1)NCc1ccc2c(c1)OCO2	PHOSPHO1 inh 60, ALR inh inconclusive
COc1ccc(S(=O)(=O)N2CCC(C(=O)Nc3ccccc3N3CCCC3)CC2)cc1OC	ALR inh 97
COc1ccc(CCC[C@@H](CCC(=O)N(c2ccccc2)c2ccccc2)CCc2ccccc2)cc1	none (no result: aDG glyco act, PHOSPHO1 inh, ALR inh, A3G deaminase, A3A deaminase)
